# What was measured:
# [1] = biological target: T1, Inhibitor of nuclear factor kappa-B kinase subunit epsilon (Homo sapiens) (UniProt Q14164); conditions: at 1 µM;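 further: reported values are averaged percent inhibition figures against human IKKε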
# T1 sequence (whole entry): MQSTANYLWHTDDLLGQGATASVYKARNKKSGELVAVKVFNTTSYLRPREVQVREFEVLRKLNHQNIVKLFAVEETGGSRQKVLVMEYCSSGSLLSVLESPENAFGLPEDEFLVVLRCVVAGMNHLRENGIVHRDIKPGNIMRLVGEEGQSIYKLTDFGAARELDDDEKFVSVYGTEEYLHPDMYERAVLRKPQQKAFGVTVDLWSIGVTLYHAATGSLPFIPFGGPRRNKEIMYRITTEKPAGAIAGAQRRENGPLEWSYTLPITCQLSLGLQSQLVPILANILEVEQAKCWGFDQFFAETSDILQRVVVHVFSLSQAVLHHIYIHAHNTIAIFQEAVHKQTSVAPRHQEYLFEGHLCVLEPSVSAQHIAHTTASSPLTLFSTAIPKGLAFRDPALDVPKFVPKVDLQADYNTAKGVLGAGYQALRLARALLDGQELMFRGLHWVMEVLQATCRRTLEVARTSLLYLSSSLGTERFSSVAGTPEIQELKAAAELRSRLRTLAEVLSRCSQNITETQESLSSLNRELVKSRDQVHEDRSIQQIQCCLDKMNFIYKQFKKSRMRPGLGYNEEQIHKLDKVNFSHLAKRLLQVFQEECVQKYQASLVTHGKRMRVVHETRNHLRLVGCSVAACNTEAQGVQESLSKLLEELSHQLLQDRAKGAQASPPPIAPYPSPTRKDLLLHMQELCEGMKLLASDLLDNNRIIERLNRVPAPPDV
# [2] = biological target: T2, Serine/threonine-protein kinase Nek1 (Homo sapiens) (UniProt Q96PY6); conditions: at 0.1 µM
# T2 sequence (whole entry): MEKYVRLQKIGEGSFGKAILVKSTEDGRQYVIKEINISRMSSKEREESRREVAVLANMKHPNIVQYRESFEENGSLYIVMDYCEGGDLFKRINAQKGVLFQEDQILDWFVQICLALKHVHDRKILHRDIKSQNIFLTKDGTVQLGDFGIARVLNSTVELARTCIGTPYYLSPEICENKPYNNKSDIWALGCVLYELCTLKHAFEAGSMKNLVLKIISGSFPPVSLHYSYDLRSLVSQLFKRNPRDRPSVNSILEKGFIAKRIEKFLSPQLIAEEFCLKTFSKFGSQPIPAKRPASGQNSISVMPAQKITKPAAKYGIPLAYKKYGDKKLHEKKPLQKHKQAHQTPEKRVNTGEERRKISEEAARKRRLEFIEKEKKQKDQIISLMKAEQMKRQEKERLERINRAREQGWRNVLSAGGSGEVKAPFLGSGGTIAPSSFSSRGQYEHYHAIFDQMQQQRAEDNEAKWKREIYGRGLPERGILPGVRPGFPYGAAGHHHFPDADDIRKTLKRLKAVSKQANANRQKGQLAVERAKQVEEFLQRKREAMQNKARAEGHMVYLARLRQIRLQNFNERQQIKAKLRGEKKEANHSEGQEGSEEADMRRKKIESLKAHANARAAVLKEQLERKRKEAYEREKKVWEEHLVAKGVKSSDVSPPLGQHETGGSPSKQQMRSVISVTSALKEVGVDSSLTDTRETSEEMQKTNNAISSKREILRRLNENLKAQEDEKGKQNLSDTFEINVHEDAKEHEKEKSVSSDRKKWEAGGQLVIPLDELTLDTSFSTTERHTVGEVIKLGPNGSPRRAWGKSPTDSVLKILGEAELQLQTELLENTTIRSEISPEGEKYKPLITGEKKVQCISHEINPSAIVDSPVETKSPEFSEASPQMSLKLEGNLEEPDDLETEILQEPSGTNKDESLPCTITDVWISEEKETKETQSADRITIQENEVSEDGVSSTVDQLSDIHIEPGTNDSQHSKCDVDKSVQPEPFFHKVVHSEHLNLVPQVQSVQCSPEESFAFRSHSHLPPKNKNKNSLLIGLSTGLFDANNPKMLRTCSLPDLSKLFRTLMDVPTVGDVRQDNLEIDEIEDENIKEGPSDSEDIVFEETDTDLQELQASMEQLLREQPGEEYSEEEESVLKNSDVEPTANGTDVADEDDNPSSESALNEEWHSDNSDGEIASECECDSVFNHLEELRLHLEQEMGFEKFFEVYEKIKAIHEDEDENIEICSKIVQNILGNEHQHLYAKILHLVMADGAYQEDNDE
# [3] = biological target: T2, Serine/threonine-protein kinase Nek1 (Homo sapiens); conditions: at 1 µM
# [4] = biological target: T3, Serine/threonine-protein kinase Nek2 (Homo sapiens) (UniProt P51955); conditions: at 0.1 µM
# T3 sequence (whole entry): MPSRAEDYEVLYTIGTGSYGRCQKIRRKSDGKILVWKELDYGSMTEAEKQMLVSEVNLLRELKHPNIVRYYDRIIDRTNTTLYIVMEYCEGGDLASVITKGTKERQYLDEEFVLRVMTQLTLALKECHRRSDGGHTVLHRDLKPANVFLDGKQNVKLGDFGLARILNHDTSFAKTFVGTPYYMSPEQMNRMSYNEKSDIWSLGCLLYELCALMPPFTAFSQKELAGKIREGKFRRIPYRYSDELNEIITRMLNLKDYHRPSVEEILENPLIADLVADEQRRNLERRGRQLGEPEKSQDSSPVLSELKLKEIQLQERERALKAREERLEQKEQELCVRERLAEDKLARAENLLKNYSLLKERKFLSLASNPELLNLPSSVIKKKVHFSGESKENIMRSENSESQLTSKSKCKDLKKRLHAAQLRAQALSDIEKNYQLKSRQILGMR
# [5] = biological target: T3, Serine/threonine-protein kinase Nek2 (Homo sapiens); conditions: at 1 µM
# [6] = biological target: Serine/threonine-protein kinase Nek6 (Homo sapiens) (UniProt Q9HC98); conditions: at 0.1 µM
# Serine/threonine-protein kinase Nek6 (Homo sapiens), sequence (Q9HC98 whole entry): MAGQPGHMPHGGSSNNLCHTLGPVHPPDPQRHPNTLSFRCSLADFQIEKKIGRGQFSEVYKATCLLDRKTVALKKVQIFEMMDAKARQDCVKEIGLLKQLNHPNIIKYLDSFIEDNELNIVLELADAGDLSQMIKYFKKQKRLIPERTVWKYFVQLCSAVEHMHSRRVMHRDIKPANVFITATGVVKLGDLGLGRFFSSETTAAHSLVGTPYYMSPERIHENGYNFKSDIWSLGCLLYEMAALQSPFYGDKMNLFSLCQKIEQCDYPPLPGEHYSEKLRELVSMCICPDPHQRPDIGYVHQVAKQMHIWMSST
# [7] = biological target: Serine/threonine-protein kinase Nek6 (Homo sapiens) (UniProt Q9HC98); conditions: at 1 µM
# [8] = biological target: Serine/threonine-protein kinase Nek7 (Homo sapiens) (UniProt Q8TDX7); conditions: at 0.1 µM
# Serine/threonine-protein kinase Nek7 (Homo sapiens), sequence (Q8TDX7 whole entry, looked up): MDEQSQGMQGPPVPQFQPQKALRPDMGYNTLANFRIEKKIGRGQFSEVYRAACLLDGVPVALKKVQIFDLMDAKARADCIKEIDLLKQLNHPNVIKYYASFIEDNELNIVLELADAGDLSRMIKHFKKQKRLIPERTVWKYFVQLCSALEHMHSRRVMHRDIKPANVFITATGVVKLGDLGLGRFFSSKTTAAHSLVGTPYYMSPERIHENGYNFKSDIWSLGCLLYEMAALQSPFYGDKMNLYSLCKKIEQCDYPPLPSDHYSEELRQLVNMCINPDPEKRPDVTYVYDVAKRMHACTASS
# [9] = biological target: Serine/threonine-protein kinase Nek7 (Homo sapiens) (UniProt Q8TDX7); conditions: at 1 µM
# [10] = biological target: T4, Serine/threonine-protein kinase Nek9 (Homo sapiens) (UniProt Q8TD19); conditions: at 0.1 µM
# T4 sequence (whole entry): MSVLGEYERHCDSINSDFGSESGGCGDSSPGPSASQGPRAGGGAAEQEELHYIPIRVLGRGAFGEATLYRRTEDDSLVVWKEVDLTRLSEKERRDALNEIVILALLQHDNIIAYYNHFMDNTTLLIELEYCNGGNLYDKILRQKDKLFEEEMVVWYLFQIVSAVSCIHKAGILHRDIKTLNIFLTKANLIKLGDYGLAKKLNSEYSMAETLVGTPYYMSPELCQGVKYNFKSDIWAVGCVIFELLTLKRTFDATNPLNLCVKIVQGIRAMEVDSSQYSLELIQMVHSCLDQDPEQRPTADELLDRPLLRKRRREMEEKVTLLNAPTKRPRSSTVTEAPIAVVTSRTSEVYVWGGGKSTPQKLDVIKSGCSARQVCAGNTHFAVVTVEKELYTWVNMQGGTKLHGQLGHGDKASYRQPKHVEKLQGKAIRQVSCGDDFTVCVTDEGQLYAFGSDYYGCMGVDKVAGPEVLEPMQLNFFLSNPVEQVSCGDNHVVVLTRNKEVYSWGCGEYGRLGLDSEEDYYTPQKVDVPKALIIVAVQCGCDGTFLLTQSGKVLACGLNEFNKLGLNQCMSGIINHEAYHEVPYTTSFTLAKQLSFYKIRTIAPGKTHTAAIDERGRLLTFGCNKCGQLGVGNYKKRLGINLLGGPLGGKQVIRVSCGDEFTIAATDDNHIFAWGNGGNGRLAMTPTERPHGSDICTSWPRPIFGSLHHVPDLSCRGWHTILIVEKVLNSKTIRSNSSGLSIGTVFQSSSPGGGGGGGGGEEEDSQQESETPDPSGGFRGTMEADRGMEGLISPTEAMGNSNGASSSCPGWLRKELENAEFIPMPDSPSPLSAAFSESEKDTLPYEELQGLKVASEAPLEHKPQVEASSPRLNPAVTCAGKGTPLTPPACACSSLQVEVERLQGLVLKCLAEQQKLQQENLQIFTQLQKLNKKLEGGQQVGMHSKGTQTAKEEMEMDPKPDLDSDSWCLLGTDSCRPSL
# [11] = biological target: T4, Serine/threonine-protein kinase Nek9 (Homo sapiens); conditions: at 1 µM
# [12] = biological target: Serine/threonine-protein kinase PLK1 (Homo sapiens) (UniProt P53350); conditions: at 0.1 µM
# Serine/threonine-protein kinase PLK1 (Homo sapiens), sequence (P53350 whole entry): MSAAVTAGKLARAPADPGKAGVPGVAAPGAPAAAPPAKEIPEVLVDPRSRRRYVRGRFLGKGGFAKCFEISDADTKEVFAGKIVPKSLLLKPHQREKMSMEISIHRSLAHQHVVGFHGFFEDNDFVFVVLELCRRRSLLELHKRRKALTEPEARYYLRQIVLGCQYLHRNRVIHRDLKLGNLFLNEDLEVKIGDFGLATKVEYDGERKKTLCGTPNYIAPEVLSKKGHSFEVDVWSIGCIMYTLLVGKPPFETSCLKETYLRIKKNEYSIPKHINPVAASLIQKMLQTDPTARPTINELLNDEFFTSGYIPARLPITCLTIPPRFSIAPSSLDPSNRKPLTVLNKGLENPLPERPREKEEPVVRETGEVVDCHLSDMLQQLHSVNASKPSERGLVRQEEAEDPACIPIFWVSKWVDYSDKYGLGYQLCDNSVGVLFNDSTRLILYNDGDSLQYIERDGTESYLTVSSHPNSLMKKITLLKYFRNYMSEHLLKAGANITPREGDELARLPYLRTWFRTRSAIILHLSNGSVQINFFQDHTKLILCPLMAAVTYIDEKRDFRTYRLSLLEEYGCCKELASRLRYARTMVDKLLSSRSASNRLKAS
# [13] = biological target: Serine/threonine-protein kinase PLK1 (Homo sapiens) (UniProt P53350); conditions: at 1 µM
# [14] = biological target: T5, Dual specificity protein kinase TTK (Homo sapiens) (UniProt P33981); conditions: at 0.1 µM
# T5 sequence (whole entry): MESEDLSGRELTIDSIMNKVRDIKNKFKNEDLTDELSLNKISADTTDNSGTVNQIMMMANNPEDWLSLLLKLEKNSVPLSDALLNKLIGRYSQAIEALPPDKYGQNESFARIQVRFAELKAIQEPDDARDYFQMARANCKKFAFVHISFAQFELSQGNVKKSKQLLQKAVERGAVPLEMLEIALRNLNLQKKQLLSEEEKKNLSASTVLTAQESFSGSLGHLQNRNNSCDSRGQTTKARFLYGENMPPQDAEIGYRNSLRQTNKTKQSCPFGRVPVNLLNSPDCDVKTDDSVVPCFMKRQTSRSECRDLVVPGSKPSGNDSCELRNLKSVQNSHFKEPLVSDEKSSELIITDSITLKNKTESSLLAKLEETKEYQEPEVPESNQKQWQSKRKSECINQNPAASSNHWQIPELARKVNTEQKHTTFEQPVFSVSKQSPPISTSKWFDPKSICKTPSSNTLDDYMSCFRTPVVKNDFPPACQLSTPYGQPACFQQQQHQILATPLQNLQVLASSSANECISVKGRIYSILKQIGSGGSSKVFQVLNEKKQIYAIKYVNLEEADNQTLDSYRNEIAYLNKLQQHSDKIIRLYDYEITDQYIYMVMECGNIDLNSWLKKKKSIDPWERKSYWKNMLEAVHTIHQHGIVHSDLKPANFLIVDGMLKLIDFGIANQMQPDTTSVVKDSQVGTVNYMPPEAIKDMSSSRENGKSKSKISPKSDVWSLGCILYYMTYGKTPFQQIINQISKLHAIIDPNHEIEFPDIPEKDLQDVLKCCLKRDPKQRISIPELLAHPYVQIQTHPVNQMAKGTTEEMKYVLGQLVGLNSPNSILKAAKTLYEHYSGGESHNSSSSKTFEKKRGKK
# [15] = system: T6, Receptor-type tyrosine-protein kinase FLT3 (Homo sapiens), P36888 [D835Y]; conditions: at 1 µM
# T6 sequence (whole entry): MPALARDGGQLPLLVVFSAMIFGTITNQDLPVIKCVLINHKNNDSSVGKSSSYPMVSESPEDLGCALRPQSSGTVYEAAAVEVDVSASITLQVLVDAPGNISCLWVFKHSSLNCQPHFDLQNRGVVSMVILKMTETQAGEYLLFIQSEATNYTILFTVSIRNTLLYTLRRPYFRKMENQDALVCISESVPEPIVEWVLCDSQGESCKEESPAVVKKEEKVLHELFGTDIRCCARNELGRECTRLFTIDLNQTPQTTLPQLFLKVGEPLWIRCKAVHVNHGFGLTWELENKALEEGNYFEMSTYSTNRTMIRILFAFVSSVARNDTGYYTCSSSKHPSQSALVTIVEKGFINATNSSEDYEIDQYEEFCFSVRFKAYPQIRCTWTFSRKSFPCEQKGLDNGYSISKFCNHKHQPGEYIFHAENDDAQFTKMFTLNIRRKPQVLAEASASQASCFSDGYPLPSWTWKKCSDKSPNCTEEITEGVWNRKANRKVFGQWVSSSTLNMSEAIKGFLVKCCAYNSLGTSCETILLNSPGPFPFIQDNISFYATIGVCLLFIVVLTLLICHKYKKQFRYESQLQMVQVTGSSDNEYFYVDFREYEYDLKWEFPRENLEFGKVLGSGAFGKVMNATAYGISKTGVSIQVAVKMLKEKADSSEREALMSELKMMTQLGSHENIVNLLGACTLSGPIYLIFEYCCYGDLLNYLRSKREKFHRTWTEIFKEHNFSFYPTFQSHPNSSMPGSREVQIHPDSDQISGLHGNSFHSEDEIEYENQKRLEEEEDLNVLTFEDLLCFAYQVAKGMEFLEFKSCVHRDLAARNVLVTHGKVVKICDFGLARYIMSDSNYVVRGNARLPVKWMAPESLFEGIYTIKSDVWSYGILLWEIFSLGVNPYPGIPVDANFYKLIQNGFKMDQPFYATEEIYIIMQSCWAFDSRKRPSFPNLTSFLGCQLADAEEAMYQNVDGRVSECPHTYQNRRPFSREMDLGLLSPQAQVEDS
# [16] = biological target: Vascular endothelial growth factor receptor 3 (Homo sapiens) (UniProt P35916); conditions: at 0.1 µM
# Vascular endothelial growth factor receptor 3 (Homo sapiens), sequence (P35916 whole entry): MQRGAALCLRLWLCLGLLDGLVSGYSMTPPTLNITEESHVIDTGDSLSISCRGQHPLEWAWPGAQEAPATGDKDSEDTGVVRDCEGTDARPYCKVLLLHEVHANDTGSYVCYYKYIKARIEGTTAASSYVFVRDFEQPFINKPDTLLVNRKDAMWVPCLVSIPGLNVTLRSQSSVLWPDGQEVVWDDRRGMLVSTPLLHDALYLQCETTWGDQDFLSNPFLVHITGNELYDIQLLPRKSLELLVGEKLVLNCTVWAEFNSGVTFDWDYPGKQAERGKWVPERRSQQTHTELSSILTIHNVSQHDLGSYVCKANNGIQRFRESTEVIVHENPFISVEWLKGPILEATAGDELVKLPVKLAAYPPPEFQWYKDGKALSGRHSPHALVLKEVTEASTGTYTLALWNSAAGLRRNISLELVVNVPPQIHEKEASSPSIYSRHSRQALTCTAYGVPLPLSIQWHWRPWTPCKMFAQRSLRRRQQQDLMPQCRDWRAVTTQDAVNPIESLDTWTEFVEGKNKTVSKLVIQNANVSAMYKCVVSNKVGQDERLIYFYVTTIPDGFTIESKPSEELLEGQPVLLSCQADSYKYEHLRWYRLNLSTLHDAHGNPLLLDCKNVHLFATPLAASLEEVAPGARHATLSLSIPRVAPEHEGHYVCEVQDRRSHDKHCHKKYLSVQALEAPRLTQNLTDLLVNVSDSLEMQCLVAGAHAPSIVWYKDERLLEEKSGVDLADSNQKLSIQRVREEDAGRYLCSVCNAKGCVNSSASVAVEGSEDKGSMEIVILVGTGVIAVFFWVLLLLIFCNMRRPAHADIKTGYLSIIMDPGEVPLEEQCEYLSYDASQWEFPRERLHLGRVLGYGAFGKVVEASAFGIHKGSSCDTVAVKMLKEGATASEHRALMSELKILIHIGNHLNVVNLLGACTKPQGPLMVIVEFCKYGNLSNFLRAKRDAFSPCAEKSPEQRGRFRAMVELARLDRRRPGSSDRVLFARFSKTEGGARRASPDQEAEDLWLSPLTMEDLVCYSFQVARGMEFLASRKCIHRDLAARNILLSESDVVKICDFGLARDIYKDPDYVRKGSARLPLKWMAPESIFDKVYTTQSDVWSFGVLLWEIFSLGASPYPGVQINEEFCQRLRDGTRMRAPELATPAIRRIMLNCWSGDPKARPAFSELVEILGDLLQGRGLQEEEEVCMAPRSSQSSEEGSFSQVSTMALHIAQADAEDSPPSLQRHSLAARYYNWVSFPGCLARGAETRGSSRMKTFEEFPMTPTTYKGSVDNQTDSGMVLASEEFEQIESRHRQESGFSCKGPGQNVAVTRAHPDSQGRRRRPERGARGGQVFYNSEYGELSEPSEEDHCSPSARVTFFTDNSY
# [17] = biological target: Vascular endothelial growth factor receptor 3 (Homo sapiens) (UniProt P35916); conditions: at 1 µM
# [18] = biological target: Macrophage colony-stimulating factor 1 receptor (Homo sapiens) (UniProt P07333); conditions: at 0.1 µM
# Macrophage colony-stimulating factor 1 receptor (Homo sapiens), sequence (P07333 whole entry): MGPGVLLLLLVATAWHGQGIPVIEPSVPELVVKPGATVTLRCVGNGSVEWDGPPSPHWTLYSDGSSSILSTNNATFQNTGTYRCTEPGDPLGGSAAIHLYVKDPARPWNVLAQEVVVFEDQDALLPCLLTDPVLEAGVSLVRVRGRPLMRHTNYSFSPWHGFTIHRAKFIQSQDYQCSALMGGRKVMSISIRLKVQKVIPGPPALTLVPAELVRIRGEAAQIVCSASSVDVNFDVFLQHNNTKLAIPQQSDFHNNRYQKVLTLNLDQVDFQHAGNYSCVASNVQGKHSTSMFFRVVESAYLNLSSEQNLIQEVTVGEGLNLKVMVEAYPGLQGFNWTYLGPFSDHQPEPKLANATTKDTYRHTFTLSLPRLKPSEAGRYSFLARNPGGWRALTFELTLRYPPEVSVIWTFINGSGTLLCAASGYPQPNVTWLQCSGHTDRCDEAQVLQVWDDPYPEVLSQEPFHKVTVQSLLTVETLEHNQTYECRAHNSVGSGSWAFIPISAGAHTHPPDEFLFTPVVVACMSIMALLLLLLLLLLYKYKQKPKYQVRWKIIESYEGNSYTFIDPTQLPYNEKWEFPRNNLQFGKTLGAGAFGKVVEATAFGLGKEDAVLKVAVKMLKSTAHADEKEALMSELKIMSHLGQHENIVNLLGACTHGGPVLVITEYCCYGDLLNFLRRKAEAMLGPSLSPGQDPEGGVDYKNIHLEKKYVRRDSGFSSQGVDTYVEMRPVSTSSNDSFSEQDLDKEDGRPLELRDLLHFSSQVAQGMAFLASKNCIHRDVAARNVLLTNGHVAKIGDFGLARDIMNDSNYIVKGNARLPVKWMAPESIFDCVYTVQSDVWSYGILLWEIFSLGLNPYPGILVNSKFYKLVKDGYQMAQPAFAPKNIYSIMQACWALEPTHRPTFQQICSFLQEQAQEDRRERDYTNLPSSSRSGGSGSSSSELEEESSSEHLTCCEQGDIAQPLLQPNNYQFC
# [19] = biological target: Macrophage colony-stimulating factor 1 receptor (Homo sapiens) (UniProt P07333); conditions: at 1 µM
# [20] = biological target: Tyrosine-protein kinase Fyn (Homo sapiens) (UniProt P06241); conditions: at 0.1 µM
# Tyrosine-protein kinase Fyn (Homo sapiens), sequence (P06241 2-537 limits assumed): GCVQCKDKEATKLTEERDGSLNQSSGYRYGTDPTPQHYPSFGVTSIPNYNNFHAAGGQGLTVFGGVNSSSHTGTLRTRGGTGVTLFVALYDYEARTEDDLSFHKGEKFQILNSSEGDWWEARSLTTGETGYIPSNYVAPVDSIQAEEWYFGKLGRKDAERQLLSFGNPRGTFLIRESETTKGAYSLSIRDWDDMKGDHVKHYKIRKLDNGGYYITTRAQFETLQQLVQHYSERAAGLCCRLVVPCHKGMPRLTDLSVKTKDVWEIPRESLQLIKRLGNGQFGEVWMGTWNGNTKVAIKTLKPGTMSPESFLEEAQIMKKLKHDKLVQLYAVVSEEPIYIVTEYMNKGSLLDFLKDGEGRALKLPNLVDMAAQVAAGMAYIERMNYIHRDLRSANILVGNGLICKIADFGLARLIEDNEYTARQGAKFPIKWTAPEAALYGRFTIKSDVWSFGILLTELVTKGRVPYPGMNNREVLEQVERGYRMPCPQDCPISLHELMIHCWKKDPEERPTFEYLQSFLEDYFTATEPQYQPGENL
SMILES,inhibition [1] [%],inhibition [2] [%],inhibition [3] [%],inhibition [4] [%],inhibition [5] [%],inhibition [6] [%],inhibition [7] [%],inhibition [8] [%],inhibition [9] [%],inhibition [10] [%],inhibition [11] [%],inhibition [12] [%],inhibition [13] [%],inhibition [14] [%],inhibition [15] [%],inhibition [16] [%],inhibition [17] [%],inhibition [18] [%],inhibition [19] [%],inhibition [20] [%]
CNC(=O)c1cc(-c2ccc(F)cc2)cc(-c2ccc(S(=O)(=O)N3CCCC3)cc2)c1N,3.73,1.09,2.25,4.19,2.55,3.41,2.7,3.41,7.48,5.37,7.69,2.97,3.38,4.67,5.93,0.74,2.49,0.47,1.28,1.22
c1cc(-c2cnn3nc(N4CCOCC4)ccc23)nc(NC2CC2)n1,5.49,3.14,6.78,4.47,4.05,0.95,0.56,3.89,4.77,-1.68,-2.57,2.55,2.08,18.4,37.5,5.93,29.9,6.94,33.7,0.47
COc1cc2ncn(-c3cc(OCc4ccccc4C(F)(F)F)c(C(=O)N(C)C)s3)c2cc1OC,2.1,0.82,4.81,0.75,2.7,1.08,-2.22,2.1,0.24,0.62,3.25,3.97,3.34,4.69,1.1,0.79,15.2,4.5,3.31,1.31

# Source: ChEMBL document CHEMBL1961873, “Compounds: GSK PKIS; Assays: Nanosyn kinase panel” (2012)
